FMDV antiviral: blocks foot and mouth disease virus. FMDV antiviral cell-based qHTS. Potency, µM (titrated, usually from 57.9 µM), for the others: top-dose activity change, negative = inhibition, most hits filed as inhibitors. 410,000 compounds, 1.2% hits; calls by dose curve; tested in HEK293T cells; also: read-out not given here; potency is read from the fitted curve at half-maximal effect; % is scaled to controls: 0 for no effect and ±100 for the full control effect; nearly all actives have a fitted effect of over 45% in size
CHX counter: counter-screen for Shiga toxin inhibitors: cycloheximide protein synthesis inhibition; cell reporter, cycloheximide protein synthesis inhibition counterscreen; max response, %; 300,000 compounds, 12% hits; AID 2314; in the data active = max response mostly above about 13%, no sharp cut-off; inactive = mostly below about 14%; also: read at 38.3 µM for the half of the compounds with a filed dose; 0% is about no effect
Shiga inhibitor: blocks Shiga toxin action in Vero cells | Vero cells, Shiga toxin protein synthesis inhibition reporter | inhibition, % at 38.7 µM | 290,000 compounds, 9.2% hits; in the data active = inhibition mostly above about 28%, no sharp cut-off; inactive = mostly below about 43%; also: 0% is about no effect
HCV inhibitor: blocks hepatitis C virus | Huh7.5.1 HCVcc-Cre infection, luciferase reporter, 44 h | Potency, µM (highest dose often 41.8 µM), without a hit: at the top dose activity change, negative = inhibition, most hits filed as inhibitors | 340,000 compounds, 3.4% hits; active = well fitted inhibition curve with a large enough effect; inconclusive = small, poorly fitted or top-dose-only effect, or another doubt; inactive = no such curve, though single readings can be large or run the other way; also: potency is read from the fitted curve at half-maximal effect; % is scaled to controls: 0 for no effect and ±100 for the full control effect
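1,000 cells/well; 4 h culture; + compound; + HCVcc-Cre (~0.5 moi); 44 h; luciferase substrate, RT 15 min; read 15 sec.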
MARV entry inh: blocks Marburg virus binding to or entry into cells | Marburg virus pseudotyped entry inhibition, cell reporter | Potency, µM (doses to about 37.8 µM), without a hit: at the highest dose activity change, negative = inhibition, usual class: inhibitors | 300,000 compounds, 1.8% hits; calls by dose curve; tested in HEK293 cells; also: potency is read from the fitted curve at half-maximal effect; % is scaled to controls: 0 for no effect and ±100 for the full control effect
LASV entry inh: Lassa virus entry inhibition; Lassa virus pseudotype entry inhibition, cell reporter; Potency, µM (series often up to 37.9 µM), for inactives: at the top dose activity change, negative = inhibition, usual class: inhibitors; 300,000 compounds, 1.2% hits; calls by dose curve; tested in HEK293 cells; also: potency is read from the fitted curve at half-maximal effect; % is scaled to controls: 0 for no effect and ±100 for the full control effect; nearly all actives have a fitted effect of over 50% in size
* marks the source's active call; other numbers are inactive results; u = inconclusive; x = no result given; + = active, no number; [ ] = remark or other dose. Most compounds without a hit are left out; they make up all but 13% or so of the library.

SMILES	FMDV antiviral	CHX counter	Shiga inhibitor	HCV inhibitor	MARV entry inh	LASV entry inh
S=C(NCC1CCCO1)N1CCN(c2nc(-c3ccc(Cl)cc3)cs2)CC1 (centres undefined)	16µM*	-2	-7	u	u	u
COc1ccc(NC(=O)c2cccnn2)cc1	46%	24*	29*	18%	x	x
CCCn1c(N)c(N(CCOC)C(=O)c2cccc(C(F)(F)F)c2)c(=O)[nH]c1=O	-5%	6	17	9%	0%[46.1 µM]	26%[46.1 µM]
O=C(Nc1ccc(Cl)cn1)c1cc2ccccc2o1	-28%	66*	105*	u	u	u
COc1ccc(S(=O)(=O)N2CCC(C(=O)N3CCN(C)CC3)CC2)cc1Cl	-7%	-5	20	-15%	-4%[46.1 µM]	22%
Oc1ccc(/C=N/n2c(-c3ccco3)csc2=Nc2cccnc2)c(O)c1	-29%	-6	-9	-29%	u	u
COc1ccc(C2CC(c3ccc4ccccc4c3)=NN2C(=O)CNC2CCCCC2)cc1 (centres undefined)	u	3	16	u	x	x
Cc1ccc(S(=O)(=O)N(C)C)cc1NC(=S)N1CCN(Cc2ccc3c(c2)OCO3)CC1	u	-1	-9	13µM*	x	x
Cc1cc(C)cc(C(=O)NCC(=O)N(C)CCOc2ccccc2)c1	-21%	x	x	0%	x	x
COc1ccc(CC(=O)NC(C)c2nnc(SCC(=O)c3ccc(Br)cc3)n2C)cc1 (centres undefined)	u	26	-17	x	19%	16%[14.3 µM]
CCOC(=O)C1=C(N)Oc2ccc3ccccc3c2C1c1ccc(O)cc1 (centres undefined)	-24%	5	16	-7%	x	x
Cc1cc(Nc2ccccc2)nc2cc(O)ccc12	37%	37*	114*	u	-25%	5%
Cc1ccc(NC(=O)COC(=O)CN2C(=O)NC(C)(C)C2=O)cc1S(=O)(=O)N1CCOCC1	24%	3	3	20%	1%	5%
O=C(NNC(=O)c1ccc(NC(=O)c2ccccc2)cc1)c1ccc(F)cc1	-5%	-1	10	-3%	x	x
CC(C)(C)NC(=O)COC(=O)/C=C/c1ccc(F)cc1	35%	24*	43	30%	15%	-7%
C/C(=N\NC(=O)c1cccc(F)c1)c1cccc(NC(=O)c2ccc(F)cc2)c1	18%	35*	26*	5%	u	-23%
Cc1ccc(NC(=O)CSc2nc3ccccc3c(=O)n2CCCN2CCCCC2)cc1Cl	-25%	-16	-13	2µM*	u	u
COc1c2ccoc2cc2oc(C)cc(=O)c12	-9%	x	x	3%	x	x
CCn1cc(/C=C/C(=O)Nc2ccc(C)cc2Br)cn1	9%	29*	+	u	11%	u
CC(C)(C)C(=O)CSc1nc2ccsc2c(=O)n1Cc1ccccc1Cl	-4%	x	x	x	x	27%[46.1 µM]
CC(=O)Nc1ccc(OCC(O)Cn2ccnc2)cc1 (centres undefined)	u	35*	78*	9%	x	x
Cn1c(=O)n(CCc2ccccc2)c2ccccc21	29%	18*	x	0%	0%	14%
O=C(NC1CCCC1)C(c1cccs1)N(C(=O)c1ccco1)c1ccc2c(c1)OCCO2 (centres undefined)	-2%	15*	52*	u	-19%	u
COc1ccc(-c2ncncc2-c2csc(C)n2)c(O)c1OC	-5%	-1	-24	8%	20%	8%
O=S(=O)(NC1=NCCCCCC1)c1cccs1	x	-5	29	3%	7%	11%
SMILES	FMDV antiviral	CHX counter	Shiga inhibitor	HCV inhibitor	MARV entry inh	LASV entry inh
O=C(NCC(=O)N1CCN(Cc2ccccc2)CC1)c1ccc(Cl)cc1	u	18*	9	u	x	x
Cc1cc(=O)oc2cc(OCC(=O)OCC(=O)Nc3ccc(C(C)C)cc3)ccc12	8%	8	3	0%	18%[46.1 µM]	3%
O=c1cc(NS(=O)(=O)c2ccccc2)nc(SCc2ccccc2Cl)[nH]1	u	-3	-8	u	u	u
Cc1ccc(/C=C/C(=O)c2ccc(N3CCOCC3)cc2)s1	-26%	27*	83	u	u	u
O=C(Nc1ccc(CN2CCOCC2)cc1)c1cc2ccccc2o1	x	34*	64*	35µM*	u	-9%
CCOc1cc2[nH]c(=O)n(CCCCCC(=O)NCc3ccco3)c(=O)c2cc1OCC	0%	1	0	u	-24%	17%
Cc1ccc(OCC(=O)NNc2c3ccccc3nc3ccccc23)cc1	u	-2	8	1µM*	u	u
c1ccc2c(c1)nnn2-c1ncnc2sccc12	50%	34*	62*	u	0%	12%
NCCNCCN	x	43*	91*	x	x	x
O=C(Nc1ccc2c(c1)OCO2)c1cn(Cc2ccc(F)cc2)nn1	38%	18	42*	7%	u	-2%
COc1ccccc1NC(=O)N1CCc2[nH]c3ccc(Cl)cc3c2C1	u	-3	12	11µM*	-22%	u
O=C(Nc1cccnc1Cl)c1ccc(Cl)cc1	36%	36*	70*	12%	u	13%[46.1 µM]
CC(=O)N1N=C(c2ccc(C)o2)CC1c1ccc(Br)cc1 (centres undefined)	10%	43*	87*	-15%	-1%	4%
CC(=O)c1cccc(S(=O)(=O)Nc2c(C)nn(C)c2C)c1	-23%	x	x	6%	x	x
CCN(CC)CC(=O)Nc1ccc2c(c1)N(C(=O)CN(CC)CC)c1ccccc1CC2	x	14	-19	u	8.2µM*	u
O=C(Nc1ccc([N+](=O)[O-])cc1)c1cc(Cl)sc1Cl	13%	17	27*	-13%	x	x
CC(C)(C)c1cc(C(=O)N2CCc3ccccc32)ccn1	-21%	9	40*	-26%	u	0%
O=C(Cn1nnc2ccccc21)N1CCCCC1	-10%	10	13	15%	11%	4%
Cc1cc(C)cc(NC(=O)C2CCCN(c3cnccn3)C2)c1 (centres undefined)	-13%	x	x	x	1%[46.1 µM]	10%[46.1 µM]
CCN1CCN(c2nc3ccccc3s2)CC1	25%	33*	77*	0%	u	u
COc1ccc(NC(=O)c2cc(C)nc3ccccc23)cc1S(=O)(=O)N1CCOCC1	-12%	x	x	u	1%	-16%
COc1c(C)cc(C(=O)C2CCCN(C(=O)C3=C(C)OCCO3)C2)cc1C (centres undefined)	-20%	0	-1	5%	x	x
Cc1ccccc1OCCC(=O)OCC(=O)Nc1ccc(N2CCOCC2)cc1	-16%	14*	12	24%	1%	-19%
CC1CCN(S(=O)(=O)c2cc(C(=O)N3CCN(c4ncccn4)CC3)ccc2Br)CC1	20µM*	-3	-10	u	u	u
COc1cccc(-c2csc(Nc3ccc(Oc4ccccc4)cc3)n2)c1	10%	x	x	x	x	x
COc1cccc(Cn2c(=O)oc3ccccc32)c1	26%	41*	45*	10%	u	u
Cn1c(SCc2cccc(Br)c2)nnc1-c1ccccn1	5%	22*	50*	17%	18%[46.1 µM]	11%
Cc1ccc(Cn2ccsc2=NC(=O)CCl)cc1	u	32*	45*	0.56µM*	x	x
O=C(COC(=O)c1ccccc1C(=O)N1CCN(c2ccccc2)CC1)Nc1ccc(F)cc1	-28%	7	-9	u	u	-41%
O=C(Nc1ccc(F)cc1F)c1cc(CN2CCOCC2)on1	11%	x	x	x	x	5%[46.1 µM]

High-throughput results from PubChem BioAssay.
